# ABCB6 inh MLPCN = blocks the human ABCB6 transporter | Q9NP58 | K562-ABCB6 porphyrin accumulation, flow cytometry, 1 h; hits give low values | fluorescence ratio to DMSO, % at 10 µM | 360,000 compounds, 0.19% hits | AID 602162;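 active = fluorescence ratio to DMSO below 75%, the collection mean minus 3 SD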;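 also: signal is porphyrin accumulated inside mitochondria; 100% equals median channel fluorescence of DMSO control wells; lower ratio means ABCB6 inhibition with less porphyrin fluorescence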
# Target sequence (Q9NP58 whole entry, looked up): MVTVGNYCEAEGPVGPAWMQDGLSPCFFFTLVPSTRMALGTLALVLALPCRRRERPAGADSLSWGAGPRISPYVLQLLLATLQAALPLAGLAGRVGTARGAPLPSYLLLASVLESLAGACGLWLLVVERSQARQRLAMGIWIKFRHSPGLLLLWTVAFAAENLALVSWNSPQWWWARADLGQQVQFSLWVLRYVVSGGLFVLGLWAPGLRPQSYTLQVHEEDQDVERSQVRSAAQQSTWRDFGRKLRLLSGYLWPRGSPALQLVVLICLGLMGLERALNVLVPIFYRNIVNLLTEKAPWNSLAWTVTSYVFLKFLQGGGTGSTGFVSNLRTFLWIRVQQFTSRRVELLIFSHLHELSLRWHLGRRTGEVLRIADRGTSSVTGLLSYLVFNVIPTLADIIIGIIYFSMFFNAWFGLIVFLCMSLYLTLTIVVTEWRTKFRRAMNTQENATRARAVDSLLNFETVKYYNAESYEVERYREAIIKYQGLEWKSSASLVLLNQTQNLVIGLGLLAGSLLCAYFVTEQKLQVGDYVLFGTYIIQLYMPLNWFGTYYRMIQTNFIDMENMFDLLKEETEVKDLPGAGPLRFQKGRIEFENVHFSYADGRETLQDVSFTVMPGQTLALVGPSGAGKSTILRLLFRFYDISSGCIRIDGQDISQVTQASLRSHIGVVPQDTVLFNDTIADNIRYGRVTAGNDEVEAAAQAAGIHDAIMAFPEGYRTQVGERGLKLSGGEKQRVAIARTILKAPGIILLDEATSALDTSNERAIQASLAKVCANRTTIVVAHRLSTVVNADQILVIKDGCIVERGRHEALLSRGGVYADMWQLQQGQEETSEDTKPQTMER
# SMARCA2 act = increases SMARCA2 function in MMTV reporter cells; MG213 cells, MMTV-luciferase reporter, dexamethasone, overnight; activation, % at 9.1 µM; 370,000 compounds, 1% hits; in the data active = activation above about 7.8%;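 also: 0% = vehicle wells and 100% = reference activator wells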
# MsrA inhibitor = inhibits bovine methionine sulfoxide reductase A; AID 651718; purified bovine MsrA, absorbance read-out; inhibition, % at 15.5 µM; 360,000 compounds, 0.75% hits; in the data active = inhibition above about 4.5%;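 also: 0% = vehicle wells with enzyme and 100% = reference inhibitor wells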
# bovine MsrA act = activators of bovine methionine sulfoxide reductase A | 360,000 compounds, 0.3% hits | activation, % at 10.6 µM | purified bovine MsrA, absorbance read-out; in the data active = activation above about 7.5%;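 also: 0% = vehicle and 100% = reference activator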
# SMARCA2 conf = confirmation of SMARCA2 (BRM) function activators | shares compounds with SMARCA2 act | MG213 cells, MMTV-luciferase with dexamethasone, luminescence, overnight; MG213 cells expressing E1A, Rb sequestered; DMSO wells 0%, reference activator 100% | activation, % at 9.1 µM | 3,500 compounds, 30% hits | AID 652260;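 active = activation above its plate's cutoff, the mean activation of tested wells plus 3 SD, cut at about 7.9% in these data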
# GAL4-VP16 Luc = GAL4-VP16 reporter activation counter-screen; shares compounds with SMARCA2 act; HEK293 GAL4-VP16 pG5luc reporter, luciferase luminescence; scaled: DMSO wells 0%, SAHA wells 100%; activation, % at 9.1 µM; 3,500 compounds, 41% hits; AID 686939;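 active = activation above the solvent-only control well mean plus 3 SD, averaged across control plates, cut at about 5.2% in these data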
# * = called active by the depositor; nt = not tested or not shown. An excerpt weighted towards active compounds, which were near 2.1% of everything screened.
SMILES,ABCB6 inh MLPCN,SMARCA2 act,MsrA inhibitor,bovine MsrA act,SMARCA2 conf,GAL4-VP16 Luc
CCC(=O)Nc1cc2c(cc1Cl)-c1ccccc1C2,103.0,9.5*,-0.3,-3.4,3.2,4.6
Cc1cc(NC(=O)CSc2nnnn2-c2cc(Cl)ccc2C)no1,97.0,8.1*,0.6,-5.2,-2.8,0.6
CCn1nc(C)cc1C(=O)N1CCc2c([nH]c3ccccc23)C1c1cc(F)ccc1F (stereo not drawn),99.0,9.0*,-0.3,-4.2,3.6,6.3*
COc1cc(NC(=O)COc2cccc(OC)c2)cc(OC)c1,91.0,-0.7,0.8,-1.4,nt,nt
Nc1ccc(Nc2ccc([N+](=O)[O-])cc2[N+](=O)[O-])cc1,102.0,0.0,3.8,-1.7,nt,nt
C/C(=N\NC(=O)Nc1ccccc1)c1ccc2ccccc2c1,102.0,-0.5,0.7,-3.0,nt,nt
CCOC(=O)[C@]12CCCC3=C1N(CCC3)C(=O)[C@@H](CC(=O)N1CCCC1)C2,nt,0.3,nt,nt,nt,nt
COc1ccccc1-c1nc(-c2ccc(Br)cc2)no1,86.0,4.5,-0.8,-4.1,nt,nt
CC1(C)C(=O)Nc2ccccc2N1C(=O)Cn1ncc(Cl)c(Cl)c1=O,96.0,18.6*,-0.4,-3.7,22.6*,0.5
O=C(O)c1ccc(N=NN2CCCCC2)cc1,98.0,2.5,2.9,-10.4,nt,nt
CC(C)C(=O)N1CC[C@H]2[C@H](CCCN2Cc2ccccc2)C1,nt,-2.2,nt,nt,nt,nt
C#CCNC(=O)C[C@H]1C[C@@]2(C(=O)OC)C(=C[C@H](COCc3ccccc3)O[C@@H]2C)N(CCCCCCCC)C1=O,nt,-3.5,nt,nt,nt,nt
Cc1ccc(-n2c(=O)cc(N3CCC(C)CC3)[nH]c2=O)cc1,101.0,8.2*,-0.5,-5.7,-2.0,-1.0
O=C(CSc1cccc[n+]1[O-])Nc1cc2c(cc1Cl)C(=O)c1ccccc1C2=O,101.0,12.1*,0.7,0.7,13.1*,7.3*
O=C(Cn1nnc(-c2ccccc2F)n1)Nc1ccc(Cl)cc1,nt,0.8,nt,nt,nt,nt
Cc1csc(=O)n1CC(=O)Nc1ccc(C(C)C)cc1,96.0,8.0*,0.3,-1.5,-1.3,5.4*
COc1cccc(C(=O)Nc2ccc3c(C)cc(=O)oc3c2)c1,101.0,12.9*,1.1,0.6,10.9*,13.7*
Cc1ccc(-n2c(SCC(N)=O)nc3c(c2=O)C2(CCCC2)Cc2ccccc2-3)cc1,103.0,8.0*,1.1,-1.1,-2.0,-1.2
Cc1nc(NC(=O)/C=C/c2ccco2)sc1C,101.0,10.4*,2.5,-11.3,7.1,7.6*
O=C(COCc1ccccc1)N1CC[C@H]2[C@H](CCCN2Cc2ccccc2)C1,nt,0.5,nt,nt,nt,nt
COc1ccc(-c2cc(=O)[nH][nH]2)cc1,nt,0.9,-0.5,-0.8,nt,nt
O=C(Cc1cccs1)NNC(=O)c1ccc(F)cc1,102.0,-0.7,-0.1,-3.9,nt,nt
CC(=O)NN1C(=O)/C(=C2/Sc3ccccc3N2C)SC1=S,100.0,-0.9,-0.2,-3.6,nt,nt
O=S1(=O)c2c(NCc3ccco3)cccc2Oc2ccccc2CN1Cc1cn(Cc2cccc(F)c2)nn1,nt,-1.4,nt,nt,nt,nt
COC(=O)[C@]12C[C@H](CC(=O)N3CCCCC3)C(=O)N(Cc3ccc4c(c3)OCO4)C1=C[C@H](C(C)C)O[C@@H]2C1CC1,nt,1.1,nt,nt,nt,nt
SMILES,ABCB6 inh MLPCN,SMARCA2 act,MsrA inhibitor,bovine MsrA act,SMARCA2 conf,GAL4-VP16 Luc
CC(C)(C)c1ccc(-c2nnc3n2N=C(c2ccc(Cl)cc2)CS3)cc1,nt,-3.1,nt,nt,nt,nt
CCOC(=O)N1CCN(C(=O)Nc2ccccc2Cl)CC1,102.0,9.0*,-0.3,0.7,1.4,1.8
Cc1ccc(S(=O)(=O)N(CCc2ccccc2)CC(=O)N2CCOCC2)cc1,nt,-0.4,nt,nt,nt,nt
CCc1ccc(-c2cnc3ccccc3n2)cc1NC(=O)CNC(=O)c1ccccc1,95.0,8.1*,0.0,0.6,7.3,17.6*
N=c1n(CCN2CCCC2)c2ccccc2n1CC(O)c1ccc(Cl)c(Cl)c1 (stereo not drawn),100.0,14.1*,0.2,0.2,-10.4,1.8
O=C(/C=C/c1ccco1)NCC(=O)N/N=C/c1ccccc1[N+](=O)[O-],92.0,2.5,0.8,-10.4,nt,nt
Cn1c(N)c(C(=O)CCc2ccccc2)c(=O)n(C)c1=O,nt,8.1*,-0.1,nt,17.4*,5.8*
N#C/C(=C\c1cccnc1)c1nc2c(s1)CCCC2,89.0,8.5*,0.4,-8.0,7.5,16.5*
O=C1N/C(=N/O)S/C1=C/c1cccc([N+](=O)[O-])c1,98.0,-1.1,2.9,-4.5,nt,nt
O=C(NCc1cccs1)c1cccnc1Cl,108.0,10.7*,-0.2,-3.4,0.0,0.1
Cc1ccc(-n2c(SCC(=O)Nc3ccc(OCc4ccccc4)cc3)nnc2-c2cnccn2)cc1,nt,-7.0,nt,nt,nt,nt
COc1ccc(S[C@]2(C(=O)N3CCOCC3)CC(=O)N(c3ccc(OC)cc3)[C@@H]2c2ccc(OC)cc2)cc1,nt,-6.2,nt,nt,nt,nt
C/C(CCc1ccc2c(c1)OCO2)=N\N=C1\NC(=O)CC(C(=O)Nc2ccc(Cl)cc2)S1 (stereo not drawn),94.0,11.4*,0.3,-3.5,-4.9,0.5
CC(=O)Nc1sc2c(c1-c1nc3ccccc3s1)CN(C(C)C)CC2,121.0,18.7*,1.0,-3.0,6.9,-1.1
CCSc1nnc(NC(=O)/C=C/c2ccco2)s1,94.0,10.4*,1.7,-7.9,6.0,7.8*
COc1ccc(CN(C)CC(=O)Nc2cc3oc4ccccc4c3cc2OC)c(OC)c1,98.0,-2.4,-0.1,-4.5,nt,nt
c1ccc(Cn2c(SCC3CCCCC3)nnc2-c2cccnc2)cc1,nt,-5.6,nt,nt,nt,nt
Cc1nc(N)sc1-c1csc(Nc2ncccn2)n1,100.0,56.2*,-0.8,-2.4,106.4*,12.8*
COc1cc2ccccc2cc1C(=O)NC1CCC(C)CC1 (stereo not drawn),90.0,11.5*,-0.4,-3.9,2.6,7.6*
Cc1ccc(NC(=O)COC(=O)c2ccccc2Nc2ccccc2)cc1,100.0,-3.5,0.5,-4.8,nt,nt
CCOc1ccc(C(=O)NCC(C)CN(C)C)cc1OCC (stereo not drawn),86.0,9.4*,-1.1,-14.1,-2.1,1.6
COc1ccc(/C=C2/CN(Cc3ccc(OC)cc3OC)C3=N[C@H](c4ccccc4)CC(=O)N32)cc1,nt,-2.5,nt,nt,nt,nt
Cn1c(Cc2cccs2)nnc1SCC(=O)Nc1ccc2cn[nH]c2c1,nt,-6.4,nt,nt,nt,nt
CC(C)=CCC[C@@]1(C(=O)O)[C@H]2CC=C(CO)[C@@H]1CC/C(C)=C/CC/C(C)=C/C2,nt,-2.5,nt,nt,nt,nt
CC(=O)Nc1cccc(-c2ccnc3c2CC(C(=O)Nc2cccc(N(C)C)c2)O3)c1 (stereo not drawn),105.0,-5.1,0.4,0.4,nt,nt
CN(C)/C=N/c1sc2c(c1C#N)CCCCC2,103.0,1.5,2.0,-10.8,nt,nt
Cc1cc(C(=O)NN=Cc2ccccc2C(=O)O)n[nH]1,nt,5.8,nt,nt,nt,nt

# Compound activity from PubChem BioAssay.
